Experimental data from the OligoGym collection.

What follows are sequences tested against KIAA0101 (assay: pooled miR-30 sensor sort-seq; sequence = guide strand). Settings: shRNA.
Further: reference of the scale not given here.

| Sequence | sensor-assay potency score (higher = more potent) |
| --- | --- |
| TTCCTTTTTGCCACTTGGGAGT | -1.06 |
| ATTTGTGTGATCAGGTTGCAAA | -1.36 |
| TTTTTCAGAATCTTTAGGGGAC | 0.436 |
| TTCATCATTTGTGTGATCAGGT | 1.01 |
| TTCAGGAATCTGATTCTCTTTT | -0.732 |
| TTATTTTCAGCTTTCCTCGATG | -0.0942 |
| TTACATTCTAGAATACCAGGGT | 1.19 |
| TTCCTAAGCCACTGCTTCCTGC | -1.25 |
| TTCTTTTTCATCATTTGTGTGA | -0.441 |
| TTTGCTTTTCCTAAGCCACTGC | 0.846 |

What follows are sequences tested against KIAA0319 in the same assay as above. Settings: shRNA.

| Sequence | sensor-assay potency score (higher = more potent) |
| --- | --- |
| TAAAACACAATCACGGTGCTGA | 1.15 |
| TTCAGCAGCTTTGAGAACCTTG | -0.33 |
| TTCTCTTCTATGAAGGGCCCGT | -0.659 |
| TTTATTTCTATTAACAAGCATC | -1.13 |
| TTCACCTTGGTAGTCTGTGGGG | -0.629 |
| TACATAAAACACAATCACGGTG | -0.47 |
| TTATGGTGTGATTTGGTCCTGC | 0.156 |
| TTATAATTAGGTTATCTCCAGC | -0.767 |
| TTCACTAGAAACAGTGACTTTG | -0.766 |
| TTTCACTAGAAACAGTGACTTT | -0.974 |
| AAATGTATAATCTCCTTCCTGC | 0.3 |
| TAAGAGTTTGCTTGTGTCCTTG | 0.184 |

Each sequence was assayed against KIAA0368 in the same assay as above. Settings: shRNA.

| Sequence | sensor-assay potency score (higher = more potent) |
| --- | --- |
| TTTGATGCAACATCTTGGCTAA | 0.354 |
| TTGTATTTGACATTCTCTTTGC | -0.267 |
| TTCTGAATCACACTGTTCCGAT | -0.203 |
| TTGAATAGCAAGTCGAGTCTCA | 0.314 |
| TTTATTTAAAATCACATCCAAC | -1.25 |
| TTAACTTGACTCTTGTACTGAC | 0.576 |
| TATTCTGTAATTGTTCATCTGT | 0.659 |
| TTTTCTTGCTCTGTCGCCCGGA | 0.627 |
| TTTTGTAGTCTTTATAAGCTGT | -0.31 |
| TTGAATTTGTATTTGTACCAAA | -0.672 |
| TTCTGTAGCACTCTGAATGAGT | -0.327 |
| TTTAACTTGACTCTTGTACTGA | 0.641 |

Each sequence was assayed against KIAA0564 in the same assay as above. Settings: shRNA.

| Sequence | sensor-assay potency score (higher = more potent) |
| --- | --- |
| TTTGCCAGAACAATCATCCTAA | 0.448 |
| TTTTTTTCTAATGCTGACCTAG | -0.423 |
| TTTTTCTTTGTAGAACACCAGC | -1.28 |
| ATCAACAGTAACAACACCGCTT | 0.22 |
| TAACAACTTAAGTTGGTCCTTG | 0.426 |
